KCNQ2 inh: KCNQ2 (rat) channel inhibition; AID 2156; B-score at 10 µM; 310,000 tested, 1.1% active; O88943; CHO-K1 KCNQ2, FluxOR thallium flux, 20 min; active compounds read low;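 active = fluorescence ratio B-score at most minus 3 library SDs, with starting brightness B-score within 2 library SDs, cut at about -5.5 in these data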
KCNQ2 pot: potentiators of rat KCNQ2 potassium channel; O88943; CHO-K1 KCNQ2, FluxOR thallium flux fluorescence; active compounds read high; B-score at 10 µM; 310,000 tested, 0.54% active; AID 2239;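 active = fluorescence ratio B-score at least 3 SD of library B-scores, with initial fluorescence B-score within 3 of them, cut at about 5.3 in these data; same plate scores as AID 2156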;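 also: B-score of peak minus minimum over baseline fluorescence ratio after K+ and Tl+ stimulus; positive B-score means potentiation of KCNQ2 with more thallium influx and brighter signal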
KCNQ2 block conf: confirmation of rat KCNQ2 potassium channel inhibitors. KCNQ2-expressing cells, thallium flux, inhibition; active compounds read low. shares compounds with KCNQ2 inh. activity change, negative = inhibition, % at 10 µM. 1,000 tested, 57% active;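 also: 0% = vehicle wells and values are ratio percent relative to vehicle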
KCNQ1 spec: KCNQ2 inhibitor that also affects human KCNQ1 channel. shares compounds with KCNQ2 inh. 1,000 tested, 15% active. activity change, negative = inhibition, % at 10 µM. AID 493026. KCNQ1-expressing cells, FluxOR thallium flux fluorescence; active compounds read low;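 active = activity change at least 3 SD of negative controls below their mean in both duplicate wells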;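 also: CHO cells stably transfected with KCNQ1 and depolarized by potassium stimulus; peak minus minimum fluorescence over baseline after thallium addition; 0% = vehicle negative control and -100% = blank without thallium stimulus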
CHO Tl ctr: KCNQ2 inhibitor counter-screen hit in parental CHO cells; activity change, % at 10 µM; shares compounds with KCNQ2 inh; 1,000 tested, 14% active; thallium flux counter-screen; active compounds read low;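 also: 0% = vehicle negative controls with stimulus buffer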
KCNQ2 inh confirm: blocks rat KCNQ2 current in automated patch clamp | 550 tested, 49% active | shares compounds with KCNQ2 inh | calls only at 10 µM | KCNQ2-expressing cells | AID 588531
Numbers without * were called inactive; i = inactive; nt = no result given; + = active, no number. Hits are enriched below; roughly 1.6% of the tested compounds scored in any of these assays. Unless noted, no rule for the calls is given here.

SMILES	KCNQ2 inh	KCNQ2 pot	others
CC1CCN(C(=O)c2cc3nc(-c4ccccc4)cc(-c4ccccc4)n3n2)CC1	-7.8*	-7.8	KCNQ2 block conf=-35%*;KCNQ1 spec=i;CHO Tl ctr=i;KCNQ2 inh confirm=i
COc1cc(C)nc(NCc2ccccc2)n1	i	nt
CCOC(=O)CS(=O)(=O)c1ccc(C(F)(F)F)cn1	i	0.01
Cc1ccc(CN2CCN(/N=C/c3ccc(C)s3)CC2)c(C)c1	-7.9*	-7.9	KCNQ2 block conf=i;KCNQ1 spec=i;CHO Tl ctr=i
Cc1ccc(Cn2ccsc2=NC(=O)COC(=O)C(C)C)cc1	i	0.91
COc1cccc(N/C(C)=C/C(=O)c2ccc(Br)cc2)c1	-7.6*	-7.6	KCNQ2 block conf=-41%*;KCNQ1 spec=-47%*;CHO Tl ctr=-33%*;KCNQ2 inh confirm=i
c1ccc(-c2noc(-c3ccccc3-c3ccccc3)n2)cc1	-8.6*	-8.6	KCNQ2 block conf=-24%*;KCNQ1 spec=i;CHO Tl ctr=i;KCNQ2 inh confirm=i
C/C=C/c1ccc(OCC(=O)NCc2ccccc2OC)c(OC)c1	-6.7*	-6.7	KCNQ2 block conf=i;KCNQ1 spec=i;CHO Tl ctr=i
CCOc1ccc(NC(C)c2cc(Cl)ccc2O)cc1 (configuration not stated)	i	4.5
O=C(NCC1CCN(Cc2cccc(Cl)c2)CC1)Nc1ccccc1Cl	i	1.4
CCOC(=O)C1CCN(C(=O)/C=C/c2ccccc2)CC1	i	nt
CC(=O)Nc1sc2c(c1C(c1ccccn1)N1CCCC1)CCCC2 (configuration not stated)	i	1
N#C/C(=C\c1ccc2c(c1)OCCO2)C(=O)Nc1nccs1	i	nt
Cc1cccc(OCc2nnc(SCC(=O)N3c4ccccc4CCc4ccccc43)o2)c1	-7.3*	-7.3	KCNQ2 block conf=i;KCNQ1 spec=i;CHO Tl ctr=i
O=C(Nc1cc(Br)c(O)c(Br)c1)c1cccc(NC(=O)c2ccco2)c1	i	2.8
O=C1c2ccccc2C(O)N1Cc1ccco1 (configuration not stated)	i	2.2
C=CCSc1nc2c(c(C3CC=CCC3)c1C#N)CCC2 (configuration not stated)	-12*	-12	KCNQ2 block conf=-32%*;KCNQ1 spec=-31%*;CHO Tl ctr=-22%*;KCNQ2 inh confirm=i
CN(C)S(=O)(=O)c1cc(C(=O)NCc2ccccc2)c(Cl)cc1Cl	i	nt
COCCN(Cc1ccccc1)C(=O)c1cc(-c2ccc(OC)c(OC)c2)nc2ccccc12	-8.9*	-8.9	KCNQ2 block conf=-30%*;KCNQ1 spec=i;CHO Tl ctr=i;KCNQ2 inh confirm=+
C=C(C)CN1CCN(S(=O)(=O)c2ccc(C)c(N(C)S(=O)(=O)c3ccc(C)cc3)c2C)CC1	-8.5*	-8.5	KCNQ2 block conf=-32%*;KCNQ1 spec=-32%*;CHO Tl ctr=-25%*;KCNQ2 inh confirm=i
COc1ccccc1Nc1ccc(NC(=O)c2cccc([N+](=O)[O-])c2C)cc1	i	nt
Cc1ccc(NC2CCCN(C(=O)c3ccc4[nH]ccc4c3)C2)cc1C (configuration not stated)	i	nt
Cc1ccc(-c2nc(CS(=O)CC(=O)NC(C)CCc3ccccc3)c(C)o2)cc1 (configuration not stated)	i	nt
Cc1ccc2c(c1)C(=O)CC(c1ccc3c(c1)OCCO3)O2 (configuration not stated)	i	0.39
COC(=O)[C@H](Cc1c[nH]c2ccccc12)NC(=O)CCCc1c[nH]c2ccccc12	i	nt
SMILES	KCNQ2 inh	KCNQ2 pot	others
COC(=O)CSc1nnc(CSc2nc(C)cc(C)n2)n1Cc1ccco1	i	nt
CC(C(=O)NCCS(=O)(=O)c1ccc(Br)cc1)S(=O)(=O)c1ccc(Cl)cc1 (configuration not stated)	i	nt
O=C(Nc1nccs1)c1ccc(Cl)s1	i	1.2
O=C(O)c1cccc2c3c([nH]c12)CCCC3	i	nt
CCOc1ccc(N(CC(=O)Nc2ccccc2C(=O)NCc2ccco2)S(C)(=O)=O)cc1	i	1.3
COc1ccccc1NC(=O)C(=O)NCC(c1ccco1)N1CCc2ccccc21 (configuration not stated)	-7.2*	-7.2	KCNQ2 block conf=i;KCNQ1 spec=i;CHO Tl ctr=i
Cc1nc(-c2cccc(N)c2)cs1	i	1.4
CCCCN(C)CC(O)Cn1cc(/C=C/C(=O)c2ccc(C)cc2)c2ccccc21 (configuration not stated)	-9.7*	-9.7	KCNQ2 block conf=i;KCNQ1 spec=i;CHO Tl ctr=i
CC1=Nc2ccc(Br)cc2C(c2ccccc2)N1CC(=O)NN (configuration not stated)	i	1.6
O=[N+]([O-])c1ccc(C2CCCC/C2=N\OCc2cccc(F)c2)c([N+](=O)[O-])c1 (configuration not stated)	-8.3*	-8.3	KCNQ2 block conf=i;KCNQ1 spec=i;CHO Tl ctr=i
O=C(NCc1ccccc1)c1cccc(COc2ccccc2Cl)c1	-12*	-12	KCNQ2 block conf=i;KCNQ1 spec=i;CHO Tl ctr=i
O=C(N/N=C/c1ccc2ncccc2c1)c1cccc([N+](=O)[O-])c1	i	0.11
O=C(NCc1csc2ccc(Cl)cc12)Nc1ccccc1	i	nt
Oc1ccc(NCc2cccc(OCc3ccccc3)c2)cc1	i	nt
CC(=O)NCCOc1cccc2ccccc12	i	0.73
CCOC(=O)c1cnc2c(F)ccc(F)c2c1Sc1ccccc1	-7.6*	-7.6	KCNQ2 block conf=i;KCNQ1 spec=i;CHO Tl ctr=i
COc1ccccc1C(=O)NCC(c1cccs1)N1CCc2ccccc21 (configuration not stated)	-7.2*	-7.2	KCNQ2 block conf=i;KCNQ1 spec=i;CHO Tl ctr=i
CSc1ccc(-c2sc(Nc3ccccc3)n[n+]2-c2ccccc2)cc1	i	nt
CC(C)CCNc1nc(-c2ccco2)c2c(c1C#N)CCCC2	-6.8*	-6.8	KCNQ2 block conf=i;KCNQ1 spec=i;CHO Tl ctr=i
O=C(O)CCC(=O)N1CCc2cc(S(=O)(=O)N3CCN(c4ccc(F)cc4)CC3)ccc21	i	nt
CCOc1cccc(CNCCO)c1OCc1ccc(Cl)cc1	i	0.75
CCN(c1ccccc1)c1nc(C#N)nc(N(CC)c2ccccc2)n1	-6.7*	-6.7	KCNQ2 block conf=-30%*;KCNQ1 spec=i;CHO Tl ctr=i;KCNQ2 inh confirm=i
O=C(CCn1nc(-c2ccc(Cl)cc2)ccc1=O)NCc1cccnc1	i	nt
CCOC(=O)C1=C(C)N(c2ccc(OCC)cc2)C(=O)/C1=C\c1ccco1	i	nt
CCOC(=O)N1CCC(n2c(SCC(=O)N3CCC(C)CC3)nc3ccccc3c2=O)CC1	-7.8*	-7.8	KCNQ2 block conf=i;KCNQ1 spec=i;CHO Tl ctr=i
SMILES	KCNQ2 inh	KCNQ2 pot	others
Cn1c(=O)c(C(=O)NCc2ccccc2Cl)c(O)c2ccccc21	i	nt
Cn1c(SCC(=O)Nc2nnc(-c3ccccc3)o2)nnc1C1CC1	i	0.43
Cc1nn2c(N3CCOCC3)cc(C(C)C)nc2c1-c1ccccc1	i	nt
C/C(=N\NC(=O)CNc1cccc(C(F)(F)F)c1)c1ccc(Br)cc1	i	nt
Cc1ccc(-n2c(=O)cc(N3CCCCCC3)[nH]c2=O)cc1	i	0.39
CCOC(=O)N1CCC(NC(=O)CSCc2nc(-c3ccc(OC)cc3)oc2C)CC1	i	nt
COc1ccc(Cn2c(=O)[nH]c3cc(C(=O)N4CCN(Cc5ccccc5)CC4)ccc3c2=O)cc1	i	nt
Cc1cc(CN2CCOCC2)c(O)c(C2(C)CCCCC2)c1	-7.2*	-7.2	KCNQ2 block conf=-19%*;KCNQ1 spec=i;CHO Tl ctr=i;KCNQ2 inh confirm=i
Cc1cccc(N2CCN(C(=O)C(Cc3ccccc3)n3cccc3)CC2)c1C (configuration not stated)	-13*	-13	KCNQ2 block conf=-43%*;KCNQ1 spec=-34%*;CHO Tl ctr=-31%*;KCNQ2 inh confirm=i
